In PubChem BioAssay (EPA / NIEHS):
“And” between values parts separate entries of the source, which are not always exact repeats. Equal entries are not always repeated. The source holds several records for some structures; these can differ, active in one and inactive in another. The source made the active and inactive calls. The calls were made as follows: active = hit-call score of the fitted dose curve at least 0.9, where 1 is the maximum; inactive = score below 0.9.

Tests used:
[1] = ATG_GLI_CIS: Attagene CIS-FACTORIAL HepG2 Assay for human Zinc Finger Protein GLI1 (AID 2282945); conditions: HepG2, Attagene cis-factorial reporter mRNA, GLI element; actives raise or lower the signal
Summary of the method: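 Bidirectional curve fits relative to DMSO, using reporter mRNA levels from RT-PCR plus capillary electrophoresis. Cells were HepG2 transiently carrying cis-regulated reporter constructs, harvested 24 h after dosing.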

[2] = molecular target: Bile acid receptor (Homo sapiens) (UniProt Q96RI1); assay: ATG_IR1_CIS: Attagene CIS-FACTORIAL HepG2 Assay for human Nuclear Receptor Subfamily 1 Group H Member 4 (NR1H4), IR1 submotif (AID 2282946); conditions: IR1 reporter transcription, actives raise or lower the signal
Chain of Bile acid receptor (Homo sapiens) (Q96RI1 whole entry, looked up, the tested form may be a part): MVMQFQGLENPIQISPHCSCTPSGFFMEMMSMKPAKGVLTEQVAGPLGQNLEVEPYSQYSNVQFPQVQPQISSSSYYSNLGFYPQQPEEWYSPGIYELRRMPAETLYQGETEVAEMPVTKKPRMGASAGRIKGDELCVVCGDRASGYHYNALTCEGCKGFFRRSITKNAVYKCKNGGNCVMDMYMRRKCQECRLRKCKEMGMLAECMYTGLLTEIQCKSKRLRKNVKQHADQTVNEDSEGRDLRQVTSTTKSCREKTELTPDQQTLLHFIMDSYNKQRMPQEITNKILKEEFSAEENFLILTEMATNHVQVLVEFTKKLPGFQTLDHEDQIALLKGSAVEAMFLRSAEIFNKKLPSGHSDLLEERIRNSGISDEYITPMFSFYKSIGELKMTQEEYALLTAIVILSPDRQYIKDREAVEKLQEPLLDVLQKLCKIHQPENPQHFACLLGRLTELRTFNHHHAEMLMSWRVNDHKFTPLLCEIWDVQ
Summary of the method: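 Cells (human HepG2) carry transiently transfected cis-promoter reporter transcription units. Compounds are incubated 24 h, total RNA is reverse-transcribed and amplified, and labelled fragments are resolved by capillary electrophoresis. Curves use DMSO as baseline.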

[3] = ATG_GRE_CIS: Attagene CIS-FACTORIAL HepG2 Assay for human Glucocorticoid Response Elements (GRE) (AID 2282947); conditions: HepG2 GRE cis-reporter, Attagene multiplex mRNA; actives raise or lower the signal
Summary of the method: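 Transient MRTU transfection of human HepG2 liver cells; cis-regulated reporters report endogenous factors. 24 h dosing → RNA isolation → RT-PCR → 6-FAM primer extension → HpaI cut → CE fragment analysis. Bidirectional fit, DMSO negative control.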

[4] = ATG_ISRE_CIS: Attagene CIS-FACTORIAL HepG2 Assay for human Interferon Regulatory Factor 1 (IRF1) binding to an Interferon-Stimulated Response Element (ISRE) (AID 2282948); conditions: HepG2 ISRE cis-reporter (Attagene), mRNA transcription readout; actives raise or lower the signal
Summary of the method: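 Cell-based cis-reporter assay; HepG2; 24 h exposure; reporter mRNA by RT-PCR plus capillary electrophoresis fluorescence; activity in either direction scored relative to DMSO.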

[5] = ATG_M_32_CIS: Attagene CIS-FACTORIAL HepG2 Assay for M32 Transcription Factor (Internal Marker) (AID 2282949); conditions: HepG2 Attagene cis-factorial M32 reporter, mRNA; actives raise or lower the signal;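 also: background control marker of the multiplexed CIS panel rather than a real target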
Summary of the method: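 Fluorescent capillary electrophoresis peaks of HpaI-digested, FAM-labelled RT-PCR reporter products give the signal. Source: transiently transfected human liver HepG2 cells, 24 h after chemical dosing; bidirectional fitting against DMSO.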

[6] = ATG_M_06_CIS: Attagene CIS-FACTORIAL HepG2 Assay for M06 Transcription Factor (Internal Marker) (AID 2282950); conditions: HepG2 Attagene CIS-FACTORIAL M06 internal marker reporter; actives raise or lower the signal
Summary of the method: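 Fluorescence-labelled RT-PCR products from cis-promoter reporter units, cut with HpaI and resolved by capillary electrophoresis, give the signal. Cells are human HepG2, dosed for 24 h. Serves as background control, fitted relative to DMSO.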

[7] = molecular target: Hypoxia-inducible factor 1-alpha (Homo sapiens) (UniProt Q16665); assay: ATG_HIF1a_CIS: Attagene CIS-FACTORIAL HepG2 Assay for human Hypoxia Inducible Factor 1 (HIF1A) (AID 2282951); conditions: HepG2 Attagene cis-factorial HIF1a reporter transcription; actives raise or lower the signal
Chain of Hypoxia-inducible factor 1-alpha (Homo sapiens) (Q16665 whole entry, looked up): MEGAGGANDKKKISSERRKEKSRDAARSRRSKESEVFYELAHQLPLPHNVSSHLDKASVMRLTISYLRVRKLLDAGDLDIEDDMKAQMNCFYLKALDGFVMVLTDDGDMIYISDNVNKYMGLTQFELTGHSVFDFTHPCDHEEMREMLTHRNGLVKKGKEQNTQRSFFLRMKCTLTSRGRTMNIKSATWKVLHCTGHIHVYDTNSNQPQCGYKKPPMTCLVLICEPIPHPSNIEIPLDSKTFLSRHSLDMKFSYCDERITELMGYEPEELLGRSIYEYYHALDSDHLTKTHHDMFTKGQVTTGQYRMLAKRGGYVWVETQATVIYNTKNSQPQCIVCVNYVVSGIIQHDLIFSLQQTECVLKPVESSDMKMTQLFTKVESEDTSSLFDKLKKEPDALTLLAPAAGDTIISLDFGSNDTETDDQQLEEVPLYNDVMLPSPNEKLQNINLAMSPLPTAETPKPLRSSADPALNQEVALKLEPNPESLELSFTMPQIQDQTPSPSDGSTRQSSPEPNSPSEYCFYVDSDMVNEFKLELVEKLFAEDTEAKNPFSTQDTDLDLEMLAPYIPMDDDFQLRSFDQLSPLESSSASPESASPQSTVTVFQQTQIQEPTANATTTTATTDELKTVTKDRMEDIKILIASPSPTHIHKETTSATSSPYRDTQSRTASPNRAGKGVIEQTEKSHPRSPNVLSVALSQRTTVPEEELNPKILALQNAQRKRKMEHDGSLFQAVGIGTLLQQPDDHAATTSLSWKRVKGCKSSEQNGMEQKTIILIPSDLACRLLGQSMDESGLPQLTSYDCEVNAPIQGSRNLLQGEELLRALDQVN
Summary of the method: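 In this multiplexed cell assay, HepG2 cells bearing transfected cis reporters are dosed for 24 h and reporter mRNA is read by RT-PCR plus capillary electrophoresis; signal increases and decreases are both scored against DMSO.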

[8] = molecular target: Heat shock factor protein 1 (Homo sapiens) (UniProt Q00613); assay: ATG_HSE_CIS: Attagene CIS-FACTORIAL HepG2 Assay for human Heat Shock Transcription Factor 1 (HSE) (AID 2282953); conditions: HepG2 HSE cis-reporter, Attagene RNA transcription; actives raise or lower the signal
Chain of Heat shock factor protein 1 (Homo sapiens) (Q00613 whole entry, looked up): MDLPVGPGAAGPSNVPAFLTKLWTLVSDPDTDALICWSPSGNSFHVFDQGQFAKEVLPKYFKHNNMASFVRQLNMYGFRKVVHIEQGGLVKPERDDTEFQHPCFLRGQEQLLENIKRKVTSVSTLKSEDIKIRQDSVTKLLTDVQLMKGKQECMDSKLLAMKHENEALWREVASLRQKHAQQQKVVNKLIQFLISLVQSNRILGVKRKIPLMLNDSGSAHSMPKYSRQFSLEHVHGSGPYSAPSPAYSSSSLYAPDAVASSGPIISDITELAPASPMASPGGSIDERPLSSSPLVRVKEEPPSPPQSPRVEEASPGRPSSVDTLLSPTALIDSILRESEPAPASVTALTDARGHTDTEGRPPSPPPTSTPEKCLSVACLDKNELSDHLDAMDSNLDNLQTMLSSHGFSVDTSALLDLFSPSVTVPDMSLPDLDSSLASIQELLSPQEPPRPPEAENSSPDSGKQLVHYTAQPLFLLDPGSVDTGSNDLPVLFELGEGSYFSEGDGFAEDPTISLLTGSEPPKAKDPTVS
Summary of the method: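 After a 24 h incubation with test chemical, transfected HepG2 cells were harvested for RNA; reporter transcripts were measured by RT-PCR and capillary electrophoresis. Values reflect gain or loss of signal relative to DMSO.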

[9] = ATG_MRE_CIS: Attagene CIS-FACTORIAL HepG2 Assay for human Metal Responsive Element (MRE) (AID 2282954); conditions: HepG2 MRE cis-reporter transcription, Attagene multiplex; actives raise or lower the signal
Summary of the method: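 Transient MRTU transfection of HepG2 (FuGene 6); 24 h dosing; total RNA → oligo(dT) RT, PCR, 6-FAM primer extension, HpaI cut, CE. Bidirectional fit vs DMSO.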

[10] = ATG_PBREM_CIS: Attagene CIS-FACTORIAL HepG2 Assay for human Phenobarbital-responsive Enhancer Module (PBREM) (AID 2282955); conditions: HepG2 PBREM cis-reporter, Attagene multiplexed transcription; actives raise or lower the signal
Summary of the method: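 After a 24 h incubation with test chemical, transfected HepG2 cells yield total RNA; reporter-specific RT-PCR products are fluorescently labelled, HpaI-digested and resolved by capillary electrophoresis against ROX size standards.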

[11] = molecular target: Paired box protein Pax-6 (Homo sapiens) (UniProt P26367); assay: ATG_Pax6_CIS: Attagene CIS-FACTORIAL HepG2 Assay for human Paired Box 6 (PAX6) (AID 2282956); conditions: HepG2 CIS-FACTORIAL PAX6 reporter transcription, RNA readout; actives raise or lower the signal
Chain of Paired box protein Pax-6 (Homo sapiens) (P26367 whole entry, looked up): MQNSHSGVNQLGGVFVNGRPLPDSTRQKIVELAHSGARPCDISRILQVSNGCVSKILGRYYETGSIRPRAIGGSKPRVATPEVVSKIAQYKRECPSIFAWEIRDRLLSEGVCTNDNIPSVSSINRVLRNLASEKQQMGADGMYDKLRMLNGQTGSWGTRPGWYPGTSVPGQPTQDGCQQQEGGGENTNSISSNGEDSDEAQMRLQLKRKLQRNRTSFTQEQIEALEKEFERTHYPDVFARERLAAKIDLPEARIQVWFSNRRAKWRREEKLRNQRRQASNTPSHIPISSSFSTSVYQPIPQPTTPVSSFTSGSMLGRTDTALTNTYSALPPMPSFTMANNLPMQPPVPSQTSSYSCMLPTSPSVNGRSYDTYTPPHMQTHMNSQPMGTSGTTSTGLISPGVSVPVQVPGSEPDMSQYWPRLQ
Summary of the method: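 Multiplexed cis-reporter HepG2 system; 24 h treatment; reporter mRNA read by RT-PCR/CE fluorescence; bidirectional fit vs DMSO.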

[12] = ATG_PXRE_CIS: Attagene CIS-FACTORIAL HepG2 Assay for human Pregnane X Receptor Element (PXRE) (AID 2282957); conditions: HepG2 Attagene CIS-FACTORIAL PXRE reporter, mRNA; actives raise or lower the signal
Summary of the method: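 Cells: HepG2, transiently transfected reporter units under cis promoter control. Exposure: 24 h. Detection: reporter mRNA via RT-PCR/CE fluorescence; bidirectional fitting, DMSO-referenced.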

[13] = ATG_PPRE_CIS: Attagene CIS-FACTORIAL HepG2 Assay for human Peroxisome Proliferator-activated Response Element (PPRE) (AID 2282958); conditions: HepG2 PPRE cis-element reporter, Attagene transcription factor profiling; actives raise or lower the signal
Summary of the method: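 Multiplexed reporter transcription units under cis-regulatory promoters were transfected into HepG2 cells to capture endogenous factor activity. A 24 h incubation preceded RNA isolation and fluorescent RT-PCR fragment analysis.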

[14] = ATG_RORE_CIS: Attagene CIS-FACTORIAL HepG2 Assay for human RAR-related Orphan Receptor Element (RORE) (AID 2282959); conditions: HepG2 Attagene cis-factorial RORE reporter, mRNA; actives raise or lower the signal
Summary of the method: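 Fluorescence intensity of reporter-specific cDNA fragments, separated by capillary electrophoresis, gives the signal. Source: HepG2 liver cells transiently transfected with cis-element reporters and exposed 24 h; DMSO-normalized bidirectional fit.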

[15] = ATG_Sox_CIS: Attagene CIS-FACTORIAL HepG2 Assay for human SRY-box transcription factor (SOX) (AID 2282960); conditions: HepG2 Attagene cis-factorial SOX reporter, mRNA; actives raise or lower the signal
Summary of the method: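 After 24 h of chemical treatment, transfected HepG2 reporter cells are lysed for total RNA. Transcript levels come from RT-PCR with labelled primer extension and capillary electrophoresis, analysed bidirectionally versus DMSO.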

[16] = molecular target: Transcription factor Sp1 (Homo sapiens) (UniProt P08047); assay: ATG_Sp1_CIS: Attagene CIS-FACTORIAL HepG2 Assay for human Specificity Protein 1 (Sp1) (AID 2282961); conditions: HepG2 Sp1 cis-reporter transcription, actives raise or lower the signal
Chain of Transcription factor Sp1 (Homo sapiens) (P08047 whole entry, looked up): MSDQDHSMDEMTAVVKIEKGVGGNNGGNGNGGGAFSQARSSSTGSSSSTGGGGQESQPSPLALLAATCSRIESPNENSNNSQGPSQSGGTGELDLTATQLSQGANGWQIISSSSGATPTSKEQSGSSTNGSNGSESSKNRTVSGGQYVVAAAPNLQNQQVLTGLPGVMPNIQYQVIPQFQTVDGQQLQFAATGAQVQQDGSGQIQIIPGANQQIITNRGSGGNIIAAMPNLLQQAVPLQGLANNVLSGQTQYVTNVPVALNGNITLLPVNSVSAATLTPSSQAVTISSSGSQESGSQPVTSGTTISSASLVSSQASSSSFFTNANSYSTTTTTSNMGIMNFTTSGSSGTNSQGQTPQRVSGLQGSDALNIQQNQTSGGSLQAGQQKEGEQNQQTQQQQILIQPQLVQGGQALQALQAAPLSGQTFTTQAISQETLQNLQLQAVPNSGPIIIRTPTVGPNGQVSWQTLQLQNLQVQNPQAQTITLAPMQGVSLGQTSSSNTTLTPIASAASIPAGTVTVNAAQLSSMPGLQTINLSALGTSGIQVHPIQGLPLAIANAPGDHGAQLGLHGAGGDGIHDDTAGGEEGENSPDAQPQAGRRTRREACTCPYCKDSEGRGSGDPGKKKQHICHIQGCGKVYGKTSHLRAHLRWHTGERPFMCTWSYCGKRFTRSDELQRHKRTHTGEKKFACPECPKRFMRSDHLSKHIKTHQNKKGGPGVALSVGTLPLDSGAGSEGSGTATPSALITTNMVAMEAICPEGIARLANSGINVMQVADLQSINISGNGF
Summary of the method: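 Sp1-driven reporter mRNA, read as capillary electrophoresis fluorescence after RT-PCR, in transiently transfected HepG2 cells dosed for 24 h; signal change in either direction relative to DMSO.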

[17] = ATG_SREBP_CIS: Attagene CIS-FACTORIAL HepG2 Assay for human Sterol Regulatory Element Binding (SREBP) (AID 2282962); conditions: HepG2 Attagene cis-factorial SREBP reporter, mRNA; actives raise or lower the signal
Summary of the method: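 mRNA induction of transfected cis-promoter reporters in HepG2 cells, 24 h post-dose. Detection: RT-PCR with 6-FAM-labelled products, HpaI digest, capillary electrophoresis. DMSO served as negative control and baseline.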

[18] = molecular target: Hepatocyte nuclear factor 6 (Homo sapiens) (UniProt Q9UBC0); assay: ATG_HNF6_CIS: Attagene CIS-FACTORIAL HepG2 Assay for human Hepatocyte Nuclear Factor 6 (HNF6) (AID 2282952); conditions: HepG2 Attagene cis-factorial HNF6 reporter transcription; actives raise or lower the signal
Chain of Hepatocyte nuclear factor 6 (Homo sapiens) (Q9UBC0 whole entry, looked up): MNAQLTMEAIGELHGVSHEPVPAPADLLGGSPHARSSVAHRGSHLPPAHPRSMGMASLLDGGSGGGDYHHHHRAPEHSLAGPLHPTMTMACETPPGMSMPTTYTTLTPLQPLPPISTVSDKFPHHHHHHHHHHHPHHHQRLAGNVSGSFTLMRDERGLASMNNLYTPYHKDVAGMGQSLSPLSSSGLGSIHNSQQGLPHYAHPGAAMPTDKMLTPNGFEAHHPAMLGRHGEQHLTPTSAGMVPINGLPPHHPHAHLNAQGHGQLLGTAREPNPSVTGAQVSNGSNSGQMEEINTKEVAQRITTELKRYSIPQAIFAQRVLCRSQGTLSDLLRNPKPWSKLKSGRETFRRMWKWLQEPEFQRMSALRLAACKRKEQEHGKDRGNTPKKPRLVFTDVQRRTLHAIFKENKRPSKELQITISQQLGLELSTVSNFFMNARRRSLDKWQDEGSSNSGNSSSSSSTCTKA
Summary of the method: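 Multiplexed mRNA reporter assay in transfected HepG2; 24 h dosing; RT-PCR plus capillary electrophoresis fluorescence; DMSO-referenced bidirectional curve fitting.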

[19] = molecular target: Signal transducer and activator of transcription 3 (Homo sapiens) (UniProt P40763); assay: ATG_STAT3_CIS: Attagene CIS-FACTORIAL HepG2 Assay for human Signal Transducer and Activator of Transcription 3 (STAT3) (AID 2282963); conditions: HepG2, Attagene cis-factorial STAT3 reporter transcription; actives raise or lower the signal
Chain of Signal transducer and activator of transcription 3 (Homo sapiens) (P40763 whole entry, looked up): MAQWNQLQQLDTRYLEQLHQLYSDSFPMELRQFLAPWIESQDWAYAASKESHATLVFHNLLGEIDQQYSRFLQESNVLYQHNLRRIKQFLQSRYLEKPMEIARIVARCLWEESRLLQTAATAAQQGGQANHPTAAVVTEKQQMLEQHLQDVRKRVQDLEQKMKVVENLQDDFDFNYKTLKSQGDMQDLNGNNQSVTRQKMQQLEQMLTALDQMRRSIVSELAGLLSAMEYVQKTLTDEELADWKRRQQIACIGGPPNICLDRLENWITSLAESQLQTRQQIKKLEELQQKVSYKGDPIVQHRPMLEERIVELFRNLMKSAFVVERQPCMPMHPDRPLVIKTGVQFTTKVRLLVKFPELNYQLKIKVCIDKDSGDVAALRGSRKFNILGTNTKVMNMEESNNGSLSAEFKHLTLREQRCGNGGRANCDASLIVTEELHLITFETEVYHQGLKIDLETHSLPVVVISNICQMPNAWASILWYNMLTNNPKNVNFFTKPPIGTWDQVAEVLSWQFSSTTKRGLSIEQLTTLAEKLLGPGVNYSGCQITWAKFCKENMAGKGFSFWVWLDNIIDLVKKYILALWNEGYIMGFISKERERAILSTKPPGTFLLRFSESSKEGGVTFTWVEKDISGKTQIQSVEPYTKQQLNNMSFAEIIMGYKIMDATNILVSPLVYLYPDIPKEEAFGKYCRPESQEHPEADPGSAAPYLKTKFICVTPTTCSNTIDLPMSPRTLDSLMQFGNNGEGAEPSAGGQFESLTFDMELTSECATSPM
Summary of the method: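 Endogenous STAT3-responsive cis-element activity was read in transiently transfected HepG2 cells after 24 h treatment. Reporter transcripts were quantified via RT-PCR and capillary electrophoresis, with DMSO as negative control and bidirectional curve fitting.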

[20] = ATG_TA_CIS: Attagene CIS-FACTORIAL HepG2 Assay for human TA Basal Promoter (AID 2282964); conditions: HepG2 Attagene CIS-factorial TA basal promoter reporter; actives raise or lower the signal
Summary of the method: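 Multiplexed mRNA reporter assay, HepG2, 24 h. Reporter cDNA amplified, 6-FAM primer-extended, HpaI-cut, CE-sized; DMSO = negative control and baseline.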

Measured: AC50

CC(=O)C1C(=O)C=C(C)OC1=O (stereo unspecified)
not listed: [18] | [19] | [20]
inactive: all other assays above

C#C[C@]1(O)CC[C@H]2[C@@H]3CCc4cc(O)ccc4[C@H]3CC[C@@]21C
inactive: [1] | [3] | [4] | [5] | [6] | [18] | [8] | [9] | [11] | [12] | [13] | [14] | [15] | [16] | [17]
active: [1] 98.4 µM and 72.2 µM and 62.4 µM | [3] 159 µM | [4] 33.4 µM and 27.3 µM | [5] 161 µM | [18] 58.1 µM and 100 µM | [8] 59.2 µM [middle of 4 runs] | [9] 52.1 µM [middle of 4 runs] | [12] 3.19 µM [middle of 4 runs] | [14] 67.3 µM and 60.7 µM and 26.4 µM | [15] 130 µM and 54.9 µM | [16] 169 µM and 44.8 µM

C1=COCCC1
not listed: [7] | [10]
inactive: all other assays above
